In PubChem BioAssay (NCATS):
Results filed as inconclusive are left out. Active and inactive are the calls of the source. Calls come from the whole dose curve.
% is set by controls: 0 for no effect and ±100 for the full control effect; potency is the fitted concentration of half-maximal effect.

These molecules were tested against Atrial natriuretic peptide receptor 1 (Homo sapiens) (UniProt P16066) (assay: Natriuretic polypeptide receptor (hNpr1) antagonism - Pilot CMLD screen (AID 1347052;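 note: cGMP level read as GloSensor luciferase luminescence after agonist stimulation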;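 for activity change, negative = inhibition: HEK293 cells with hNpr1 stimulated by hNppA peptide at 0.1 nM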)). Conditions: HEK293 hNpr1 GloSensor cGMP luminescence, ANP-stimulated; series mostly up to 9.22 µM; activity change, negative = inhibition: at the top concentration.
Sequence of Atrial natriuretic peptide receptor 1 (Homo sapiens) (P16066 whole entry, looked up): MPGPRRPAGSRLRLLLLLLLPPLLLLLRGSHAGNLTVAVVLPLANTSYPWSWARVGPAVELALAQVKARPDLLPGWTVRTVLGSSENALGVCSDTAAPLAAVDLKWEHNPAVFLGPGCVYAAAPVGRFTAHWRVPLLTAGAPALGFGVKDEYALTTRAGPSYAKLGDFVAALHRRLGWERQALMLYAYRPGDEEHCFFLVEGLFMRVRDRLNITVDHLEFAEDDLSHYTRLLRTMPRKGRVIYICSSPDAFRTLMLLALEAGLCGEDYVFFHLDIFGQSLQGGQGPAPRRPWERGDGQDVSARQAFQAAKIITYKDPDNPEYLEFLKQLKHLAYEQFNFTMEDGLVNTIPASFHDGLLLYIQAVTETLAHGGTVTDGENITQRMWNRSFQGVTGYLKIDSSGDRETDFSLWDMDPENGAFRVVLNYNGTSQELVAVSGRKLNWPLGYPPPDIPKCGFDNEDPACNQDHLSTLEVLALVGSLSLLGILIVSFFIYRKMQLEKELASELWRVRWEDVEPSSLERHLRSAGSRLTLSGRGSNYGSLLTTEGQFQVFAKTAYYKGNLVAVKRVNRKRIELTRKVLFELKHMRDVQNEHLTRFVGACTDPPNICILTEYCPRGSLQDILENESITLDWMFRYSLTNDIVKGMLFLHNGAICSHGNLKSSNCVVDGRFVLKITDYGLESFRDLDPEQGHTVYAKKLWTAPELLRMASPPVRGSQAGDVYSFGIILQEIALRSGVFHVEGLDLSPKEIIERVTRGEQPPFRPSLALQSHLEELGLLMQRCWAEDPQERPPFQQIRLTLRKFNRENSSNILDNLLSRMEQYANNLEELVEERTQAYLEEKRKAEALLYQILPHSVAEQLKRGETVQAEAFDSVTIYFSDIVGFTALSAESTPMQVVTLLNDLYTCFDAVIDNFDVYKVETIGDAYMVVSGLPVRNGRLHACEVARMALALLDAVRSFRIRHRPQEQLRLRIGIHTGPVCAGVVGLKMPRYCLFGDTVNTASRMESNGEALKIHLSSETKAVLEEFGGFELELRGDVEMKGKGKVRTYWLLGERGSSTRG
`CC(=O)OC[C@H]1O[C@H](CC=NO[C@@H](C)c2cn([C@H](CO)Cc3ccccc3)nn2)C=C[C@@H]1OC(C)=O` was tested, and the “activity change, negative = inhibition” value was 10.7% (inactive).
With `COc1cc2c(c(OC)c1)[C@H](C=Cc1ccccc1)[C@@H]([C@H](O)CO)OC2` the “activity change, negative = inhibition” value was 1.23% (inactive).
In the case of `C[C@@H]1CC[C@H]2C(=O)O[C@@H](Cc3ccccc3)CN2[C@@H]1c1ccc(Br)cc1`, the “activity change, negative = inhibition” value was -0.939% (inactive).
With `COC(=O)N[C@@H](c1cccc(F)c1)[C@@H](C)[N+](=O)[O-]` the “activity change, negative = inhibition” value was -0.345% (inactive).
With `CCN1C(=NCc2ccc(OC)cc2)NC(c2cccc(F)c2)C(C(=O)OC)=C1C` (stereo not given) the “activity change, negative = inhibition” value was 2.03% (inactive).
With `CCOC(=O)C1=CN(CCC=C(C)C)C(=O)NC1c1ccccc1` (stereo not given) the “activity change, negative = inhibition” value was -0.013% (inactive).
For `CC(C)CON=C1C[C@@H](O)[C@@H](O)[C@@H]2[C@H]3C(=O)N(Cc4ccccc4)C(=O)[C@@H]3CC[C@@H]12`, the “activity change, negative = inhibition” value was 2.09% (inactive).
In the case of `CC1(O)C(=O)C=C2C=C(c3ccc(C#N)cc3)OC=C2C1=O` (stereo not given), the “activity change, negative = inhibition” value was 13.4% (inactive).
With `COC(=O)CC=C[C@@H](C)[C@@H](C=NO[C@H](C)c1cn([C@H](CO)Cc2ccccc2)nn1)NS(=O)(=O)c1ccc(C)cc1` the “activity change, negative = inhibition” value was 12% (inactive).
With `C[C@H]1Cc2c(-c3ccccc3)nc3c(c2CO1)CN(S(=O)(=O)c1ccc(Cl)c2nonc12)CC3` the “activity change, negative = inhibition” value was 3.19% (inactive).
In the case of `CCN1C(=NCCCCO)N[C@@H](CCc2ccccc2)[C@H](C(=O)OC)[C@H]1C`, the “activity change, negative = inhibition” value was -3.71% (inactive).
For `COC(=O)N(C=Cc1ccc(OC)cc1)CCc1ccc(OC)c(OC)c1`, the “activity change, negative = inhibition” value was 6.07% (inactive).
`Cc1noc(C)c1S(=O)(=O)N1CCc2nc(COc3ccccc3)c3c(c2C1)CO[C@@H](C)C3` was tested, and the “activity change, negative = inhibition” value was 0.149% (inactive).
With `C=C1C2c3ccccc3C(CC2(C)O[Si](C)(C)C)N1C(=O)OC` (stereo not given) the “activity change, negative = inhibition” value was 1.17% (inactive).
In the case of `COC(=O)[C@@H]1C[C@@]23C(=NN=C(SC)C2Nc2ccccc23)N1C(C)=O` (stereo not given in full), the “activity change, negative = inhibition” value was 3.48% (inactive).
In the case of `COC(=O)c1ccc(CN2C(=O)C3(CC(C)=C[C@@H](C)O3)c3c(Br)cccc32)cc1` (stereo not given in full), the Potency was “inactive”.
`CCCCC1=CC2=C(c3ccco3)C(=O)C(C)(OC(=O)c3ccc(OC)cc3)C(=O)C2=CN1Cc1ccccc1` (stereo not given) was tested, and the “activity change, negative = inhibition” value was -2.76% (inactive).
For `CC(C)OC(=O)CC(NC(=O)OC(C)(C)C)c1ccccc1` (stereo not given), the “activity change, negative = inhibition” value was -4.61% (inactive).
`COC(=O)C1(C)C=C(Nc2ccc(OC)cc2)C(=O)N1c1ccc(OC)cc1` (stereo not given) was tested, and the “activity change, negative = inhibition” value was 4.15% (inactive).
For `COC1=C[C@H](C(=O)NCc2ccccn2)[C@@]2(C)Cc3ccccc3[C@@H]2CC1=O`, the “activity change, negative = inhibition” value was 6.72% (inactive).
`CCC(=O)C[C@@H](NC(=O)OC)c1ccccc1` was tested, and the “activity change, negative = inhibition” value was -3.32% (inactive).
With `COC(=O)[C@H]1[C@H](CCc2ccccc2)NC(=O)N(Cc2ccccc2)[C@H]1C` the “activity change, negative = inhibition” value was -2.55% (inactive).
For `C[C@H]1[C@H](N=[N+]=[N-])[C@H](O)CCO[C@@H]1c1ccccc1`, the “activity change, negative = inhibition” value was 7.89% (inactive).
`C=C1CN2C(=NC(c3ccccc3)C(C(=O)OC)=C2C)O1` (stereo not given) was tested, and the “activity change, negative = inhibition” value was -4.93% (inactive).
In the case of `C=CCOC(=O)[C@H](O)[C@@H](O)C(=O)OCC=C`, the “activity change, negative = inhibition” value was -0.0733% (inactive).
With `C#CCN1C(=O)CC[C@@]23C1=NC(C(=O)OC)=C(C(=O)OC)[C@@H]2N(Cc1ccccc1)c1ccccc13` the “activity change, negative = inhibition” value was 2.33% (inactive).
With `COC(=O)C1=C(C(=O)OC)[C@@H]2Nc3ccccc3[C@@]23C[C@@H](C(=O)OC)N(C(=O)COCc2ccccc2)C3=N1` the “activity change, negative = inhibition” value was 6.09% (inactive).
In the case of `Cc1ccc([S+](=O)([O-])N[C@@H]2COC(=O)CC=C[C@H](C)COC(=O)N[C@@H](C)C(=O)CC=C[C@H]2C)cc1`, the “activity change, negative = inhibition” value was -1.5% (inactive).
`CCN1C(=NCC(C)C)N[C@H](c2ccccc2)[C@H](C(=O)OC)[C@H]1C` was tested, and the “activity change, negative = inhibition” value was -4.58% (inactive).
In the case of `C=CCOC(=O)N[C@@H](c1ccccc1)[C@@H](C)[N+](=O)[O-]`, the “activity change, negative = inhibition” value was -4.4% (inactive).
`C=CCOC(=O)NC(c1ccc(F)c(F)c1)C(C(=O)CCl)C(=O)OC` (stereo not given) was tested, and the “activity change, negative = inhibition” value was -1.57% (inactive).
`CCOC(=O)C1=CN(CCC=C(C)C)C(=O)N(C(C)=O)C1c1ccccc1` (stereo not given) was tested, and the “activity change, negative = inhibition” value was 1.4% (inactive).
With `COC1=CC2C(=O)C(C1=O)C1c3ccccc3CC21` (stereo not given) the “activity change, negative = inhibition” value was 2.36% (inactive).
`CCOC(=O)NN=C1C[C@@H](O)[C@@H](O)[C@@H]2[C@H]3C(=O)N(Cc4ccc5c(c4)OCO5)C(=O)[C@@H]3CC[C@H]12` was tested, and the “activity change, negative = inhibition” value was 2.34% (inactive).
For `CCOC(=O)C1=C(CCl)NC(=O)N(C(C)=O)C1c1ccccc1` (stereo not given), the “activity change, negative = inhibition” value was -0.922% (inactive).
In the case of `C#CCCCON=C1C[C@@H](O)[C@H](O)[C@H]2[C@@H]3C(=O)N(C[C@@H]4CCCO4)C(=O)[C@@H]3CC[C@@H]12`, the “activity change, negative = inhibition” value was 3.37% (inactive).
In the case of `CCN1C(=NCc2cc(OC)c(OC)c(OC)c2)NC(c2ccccc2)C(C(=O)OC)=C1C` (stereo not given), the Potency was “inactive”.
`CC(C)=CCCC(C)=CCON=C1C[C@@H](O)[C@@H](O)[C@@H]2[C@H]3C(=O)N(C[C@@H]4CCCO4)C(=O)[C@@H]3CC[C@@H]12` was tested, and the “activity change, negative = inhibition” value was 9.58% (inactive).
With `O=C(C=Cc1cccc([N+](=O)[O-])c1)c1ccccc1` the Potency was 2.99 µM (active).
In the case of `CC#CCN1C(=O)N(C)C(c2ccccc2)C(C(=O)OC)=C1C` (stereo not given), the “activity change, negative = inhibition” value was 0.905% (inactive).
